About 83,000 compounds went through this panel and 20% of them were active in at least one assay; those are over-represented in the sample as a whole.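 Each cell line was grown in a 96-well plate and treated with one concentration of compound for 48 hours. Values below 10 were considered active.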 Values without a mark were called inactive. Active and inactive are the calls of the source.
What was measured:
Experiment in all cases: NCI-60 one-dose screen, 48 h (100 = growth as untreated, 0 = no growth, -100 = all killed)
Conditions in all cases: 10 µM unless noted
SR leukemia = system: SR leukemia
RPMI-8226 leukemia = system: RPMI-8226 leukemia
OVCAR-8 ovarian = system: OVCAR-8 ovarian
OVCAR-5 ovarian = system: OVCAR-5 ovarian
OVCAR-4 ovarian = system: OVCAR-4 ovarian
SK-OV-3 ovarian = system: SK-OV-3 ovarian
IGROV1 ovarian = system: IGROV1 ovarian
OVCAR-3 ovarian = system: OVCAR-3 ovarian
HS 578T breast = system: HS 578T breast
NCI/ADR-RES ovarian = system: NCI/ADR-RES ovarian

Row | Compound | growth (SR leukemia) | growth (RPMI-8226 leukemia) | growth (OVCAR-8 ovarian) | growth (OVCAR-5 ovarian) | growth (OVCAR-4 ovarian) | growth (SK-OV-3 ovarian) | growth (IGROV1 ovarian) | growth (OVCAR-3 ovarian) | growth (HS 578T breast) | growth (NCI/ADR-RES ovarian)
1 | CNC(=O)c1cc(-c2ccc(NC(=S)Nc3cccc(C(F)(F)F)c3)cc2)nc2cccnc12 | 80.8% | 95.2% | 93.9% | 102% | 96.6% | 105% | 103% | 109% | 105% | 95.3%
2 | CCOC(=O)c1c(NC(=O)c2cccc(C(F)(F)F)c2)sc2c3c(ccc12)OCN(C)C3 | -41.7% (active) | -47.6% (active) | -41.6% (active) | -14% (active) | -44.2% (active) | 75.7% | -78.7% (active) | -44.7% (active) | 38.4% | -54.3% (active)
3 | O=S(=O)(NCCCNc1nccc(-c2[nH]c(-c3ccccc3)nc2-c2ccc(F)c(O)c2)n1)c1cccc2ccccc12 | 28.6% | 4.6% (active) | 54.3% | 146% | 81.9% | 103% | 58.3% | 88.4% | 40.7% | 91.1%
4 | Fc1cccc(Cl)c1/C=N/Nc1nc(N/N=C/c2c(F)cccc2Cl)nc(N2CCCCC2)n1 | 16.1% | 3.27% (active) | 25.8% | 27.8% | 21% | 39.1% | 17.7% |  | 33.3% | 
5 | CC(=O)Nc1ccccc1-c1nc2ccccc2s1 | 110% | 113% | 103% | 102% | 97.4% | 108% | 101% | 112% | 106% | 98.5%
6 | COc1cc(/C=N\NC(=O)c2ccc3nc(-c4ccc(Br)cc4)[nH]c3c2)cc(OC)c1OC | 37.9% | 10.7% | 45.6% | 119% | 74.1% | 68.3% | 57.9% |  | 38% | 
7 | O=C1/C(=C/C=C/c2ccco2)SC(=S)N1Cc1ccccc1 | 46.3% | 93.6% | 100% | 105% | 95.1% | 103% | 92.9% |  | 104% | 
8 | Cc1ccc(S(=O)(=O)c2nc(-c3ccc(F)cc3)oc2S(C)(=O)=O)cc1 | 8.12% (active) | 31.7% | 86.9% | 95.2% | 92.1% | 100% | 45.2% |  | 90.6% | 
9 | Cc1cc(NS(=O)(=O)c2ccc(NC(=O)CSc3nc4ccccc4c(=O)n3-c3ccccc3)cc2)no1 | 97.9% | 110% | 102% | 92.7% | 102% | 106% | 97.6% | 109% | 93.3% | 102%
10 | Brc1ccc(-c2cc(-c3ccc4c(c3)OCCO4)n[nH]2)s1 | 17.7% | 13.4% | 36% | 58.1% | 71.7% | 55.1% | 34.6% |  | 51.4% | 
11 | Cc1[nH]c(C(=O)Nc2ccc(C(=O)NCC3CCNCC3)cc2OC(C)C)c(Cl)c1Cl | -0.735% (active) | 42.3% | 86.6% | 84.9% | 89.5% | 97.3% | 54.4% | 85.6% | 69.1% | 100%
12 | CN1c2ccccc2Sc2cc(/C=N/Nc3ccnc4cc(Cl)ccc34)ccc21 | -1.36% (active) | 46.3% | 60.5% | 106% | 94% | 102% | 104% | 90.8% | 105% | 12.6%
13 | CCOC(=O)C1=C(C)NC(C)=C(C(=O)OCc2ccccc2)C1c1cccc(C#N)c1 (centres undefined) | 21.7% | 32.3% | 48% | 61.3% | 71.5% | 75.1% | 42.1% | 23.6% | 40.2% | 22.7%
14 | COc1ccc([C@H]2C(=O)N(c3cc(OC)c(OC)c(OC)c3)[C@@H]2c2ccc(OC)c(O)c2)cc1 | 11.4% | 22.2% | 5.81% (active) | 34.6% | 63.5% | 27.5% | 28.2% |  | 2.75% (active) | 
15 | Cc1ccc(NC2=C(Cl)C(=O)c3nc(C)ccc3C2=O)c(C)c1 | 10.3% | -10.4% (active) | 28.3% | -1.15% (active) | -96.5% (active) | 117% | -58.8% (active) | -98.6% (active) | 6.94% (active) | 4.37% (active)
16 | O=C1CSC(c2cn(-c3ccccc3)nc2-c2ccc(Cl)cc2)N1c1ccccc1 (centres undefined) | 109% | 103% | 104% | 112% | 110% | 114% | 114% | 124% | 108% | 104%
17 | C#CCOc1cccc(-c2nc(N)nc(Nc3ccccc3SSc3ccccc3Nc3nc(N)nc(-c4cccc(OCC#C)c4)n3)n2)c1 | -16.2% (active) | 22% | 16.7% | 45% | 80.9% | 91.5% | -5.3% (active) | 79.7% | 51.9% | 5.66% (active)
18 | Clc1ccc(CSc2nnc(-c3ccc(Cl)cc3)n2-c2ccccc2)cc1 | 91.7% | 94.4% | 46.3% | 104% | 16% | 48.3% | 75.9% | 101% | 43.7% | 54.2%
19 | CN1CCN(CCCCCC(=O)Nc2nc(-c3cccc(NS(=O)(=O)c4cccc5c(N(C)C)cccc45)c3)cs2)CC1 | -4.68% (active) | 34.9% | 87.8% | 91.6% | 89.6% | 105% | 87.8% |  | 73.1% | 
20 | COc1ccc(-c2c(C(N)=O)c(N)n(Cc3nc4ccccc4[nH]3)c(=O)c2C#N)c(OC)c1 | 90.5% | 99% | 97.2% | 110% | 108% | 90.9% | 72% |  | 99.2% | 
21 | COc1ccc2c(c1)C=CC1(O2)Oc2ccc(OC)cc2C=C1C (centres undefined) | 11.3% | 19% | 17.5% | 29.7% | 74.6% | 57.2% | 24.5% |  | 22.3% | 9.17% (active)
22 | C#Cc1nc(/C=C/C(=O)NO)cs1 | -42.9% (active) | -6.82% (active) | 21% | 42.3% | -24.9% (active) | 95.6% | -71.5% (active) |  | 56% | 
23 | O=C(CCCCCCN1CC(=O)N2[C@@H](c3ccccc3Br)c3[nH]c4ccccc4c3C[C@H]2C1=O)NO | 14% | 12% | 34.1% | 50.9% | 88.1% | 75.5% | 48.3% |  | 59.6% | 
24 | Fc1cc(F)cc(NNC(=S)c2ccccc2)c1 | 23.2% | 15.6% | 41% | 91.8% | 49.1% | 28.1% | 57.2% |  | 61.3% | 
25 | Cc1ccc(-c2csc(N/N=C/c3cccs3)n2)cc1 | 56.1% | 86.5% | 93.6% | 122% | 59.6% | 101% | 86.3% | 104% | 105% | 92.7%
26 | O=[N+]([O-])c1ccc(NC(=S)NNC(=S)Nc2ccc(Br)cc2)cc1 | 79.4% | 79.4% | 98.6% | 91.4% | 98.2% | 100% | 71.7% |  | 107% | 84.5%
27 | NC(=O)n1c(=O)n(-c2cccc(C(F)(F)F)c2)c(=O)c2cc(-c3ccc(F)cc3F)ccc21 | 4.71% (active) | -30.6% (active) | 8.4% (active) | 43.7% | 28.4% | -12.9% (active) | 14.8% |  | -6.46% (active) | 2.36% (active)
28 | CC[C@]12CC(C(=O)OC)=C3Nc4ccccc4[C@@]34CCN(C14)[C@@H]1c3cc4c(cc3O[C@@H]1[C@H]2O)NC1=C(C(=O)OC)C[C@@]2(CC)C3N(CC[C@@]143)C[C@H]1O[C@H]12 (some centres undefined) | 6.59% (active) | -3% (active) | 24.4% | 38.6% | 33.2% | 27.9% | 15.9% |  | 12.2% | 1.07% (active)
